Measurements reported in PubChem BioAssay AID1159580 (chemical genetic matrix, 2015).
The campaign covered roughly 5,500 compounds. About 2,000 (36%) were called active. Another 18% or so got no clear call; they are omitted. Cut-off read from the data, not from the text of the source: active = normalized growth mostly below about 0.91 (no sharp cut-off); inconclusive = no clear call, values can overlap the other calls; inactive = mostly above about 0.92. Some of the results follow.

Assay: chemical genetic growth profiling, strain panel (AID 1159580);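 note: tested at 20 µM; growth read once vehicle control cultures reached saturation at 30 °C; 1 = growth at the plate median or of vehicle wells; lower values mean less growth of the strain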
Settings: growth OD

Measured: normalized growth

COC(=O)C[C@H]1C(C)(C)[C@@H](OC(C)=O)[C@@H]2CC3=C4CC(=O)O[C@@H](c5ccoc5)[C@]4(C)CCC3[C@@]1(C)C2=O (some centres not stated)
inactive: S. cerevisiae deletion strains, locus YJR066W, strain TOR1, active compounds read low 0.954 | S. cerevisiae deletion strains, locus YJR075W, strain HOC1, active compounds read low 0.997 | S. cerevisiae deletion strains, locus YKL009W, strain mrt4, active compounds read low 0.986 | S. cerevisiae deletion strains, locus YKL068W, active compounds read low 1 | S. cerevisiae deletion strains, locus YKL085W, strain MDH1 (second series), active compounds read low 0.993 | S. cerevisiae deletion strains, locus YKL085W, strain MDH1, active compounds read low 0.993 | S. cerevisiae deletion strains, locus YKL160W, strain elf1, active compounds read low 1.02 | S. cerevisiae deletion strains, locus YKR001C, strain vps1, active compounds read low 1.01 | S. cerevisiae deletion strains, locus YKR026C, strain gcn3, active compounds read low 0.992 | S. cerevisiae deletion strains, locus YKR091W, strain srl3, active compounds read low 0.996 | S. cerevisiae deletion strains, locus YLL001W, strain dnm1, active compounds read low 0.949 | S. cerevisiae deletion strains, locus YLL026W, active compounds read low 0.998 | S. cerevisiae deletion strains, locus YLL041C, strain sdh2, active compounds read low 0.997 | S. cerevisiae deletion strains, locus YLR027C, strain aat2, active compounds read low 0.998 | S. cerevisiae deletion strains, locus YLR039C, strain RIC1, active compounds read low 0.993 | S. cerevisiae deletion strains, locus YLR058C, strain SHM2, active compounds read low 1 | S. cerevisiae deletion strains, locus YLR102C, strain apc9, active compounds read low 1.01 | S. cerevisiae deletion strains, locus YLR113W, strain HOG1, active compounds read low 1.03 | S. cerevisiae deletion strains, locus YLR221C, strain rsa3, active compounds read low 0.961 | S. cerevisiae deletion strains, locus YLR258W, strain gsy2, active compounds read low 1.01 | S. cerevisiae deletion strains, locus YLR262C, strain YPT6 (second series), active compounds read low 1.02 | S. cerevisiae deletion strains, locus YLR268W, strain sec22, active compounds read low 0.993 | S. cerevisiae deletion strains, locus YLR320W, strain mms22, active compounds read low 0.978 | S. cerevisiae deletion strains, locus YLR330W, strain CHS5, active compounds read low 1 | S. cerevisiae deletion strains, locus YLR342W, strain FKS1 (second series), active compounds read low 1.02 | S. cerevisiae deletion strains, locus YLR342W, strain FKS1, active compounds read low 1.02 | S. cerevisiae deletion strains, locus YLR357W, strain rsc2, active compounds read low 1.01 | S. cerevisiae deletion strains, locus YLR370C, strain arc18, active compounds read low 0.986 | S. cerevisiae deletion strains, locus YLR371W, strain rom2, active compounds read low 0.983 | S. cerevisiae deletion strains, locus YLR384C, strain iki3, active compounds read low 0.985 | S. cerevisiae deletion strains, locus YLR418C, strain cdc73, active compounds read low 1.04 | S. cerevisiae deletion strains, locus YML016C, strain PPZ1, active compounds read low 0.992 | S. cerevisiae deletion strains, locus YML032C, strain rad52, active compounds read low 0.974 | S. cerevisiae deletion strains, locus YML120C, strain ndi1, active compounds read low 1.01 | S. cerevisiae deletion strains, locus YML124C, strain tub3, active compounds read low 1.01 | S. cerevisiae deletion strains, locus YMR058W, strain fet3, active compounds read low 0.993 | S. cerevisiae deletion strains, locus YMR078C, strain ctf18, active compounds read low 1.01 | S. cerevisiae deletion strains, locus YMR125W, strain sto1, active compounds read low 1.01 | S. cerevisiae deletion strains, locus YMR129W, active compounds read low 0.988 | S. cerevisiae deletion strains, locus YMR205C, strain PFK2, active compounds read low 1.02 | S. cerevisiae deletion strains, locus YMR223W, strain ubp8, active compounds read low 0.998 | S. cerevisiae deletion strains, locus YMR231W, strain pep5, active compounds read low 0.998 | S. cerevisiae deletion strains, locus YMR263W, strain SAP30, active compounds read low 1.01 | S. cerevisiae deletion strains, locus YMR307W, strain GAS1, active compounds read low 0.927 | S. cerevisiae deletion strains, locus YNL067W, strain RPL9B, active compounds read low 1.01 | S. cerevisiae deletion strains, locus YNL071W, strain lat1, active compounds read low 1 | S. cerevisiae deletion strains, locus YNL128W, strain TEP1, active compounds read low 0.99 | S. cerevisiae deletion strains, locus YNL153C, strain GIM3, active compounds read low 1.02 | S. cerevisiae deletion strains, locus YNL183C, strain NPR1, active compounds read low 0.958 | S. cerevisiae deletion strains, locus YNL209W, strain ssb2, active compounds read low 1 | S. cerevisiae deletion strains, locus YNL233W, strain BNI4, active compounds read low 1.01 | S. cerevisiae deletion strains, locus YNL248C, strain rpa49, active compounds read low 0.961 | S. cerevisiae deletion strains, locus YNL250W, strain rad50, active compounds read low 1 | S. cerevisiae deletion strains, locus YNL271C, strain bni1, active compounds read low 0.982 | S. cerevisiae deletion strains, locus YNL298W, strain CLA4, active compounds read low 1.01 | S. cerevisiae deletion strains, locus YNL307C, strain MCK1, active compounds read low 1.01 | S. cerevisiae deletion strains, locus YNL322C, strain KRE1 (second series), active compounds read low 1.01 | S. cerevisiae deletion strains, locus YNR049C, strain mso1, active compounds read low 0.994 | S. cerevisiae deletion strains, locus YNR052C, strain pop2, active compounds read low 1.01 | S. cerevisiae deletion strains, locus YOL012C, strain htz1 1.31 | S. cerevisiae deletion strains, locus YOL147C, strain pex11, active compounds read low 0.999 | S. cerevisiae deletion strains, locus YOR001W, strain rrp6, active compounds read low 0.939 | S. cerevisiae deletion strains, locus YOR061W, strain CKA2, active compounds read low 0.995 | S. cerevisiae deletion strains, locus YOR069W, strain VPS5, active compounds read low 1 | S. cerevisiae deletion strains, locus YOR070C, strain gyp1, active compounds read low 0.991 | S. cerevisiae deletion strains, locus YOR080W, strain dia2, active compounds read low 0.987 | S. cerevisiae deletion strains, locus YOR083W, strain WHI5, active compounds read low 1.02 | S. cerevisiae deletion strains, locus YOR106W, strain vam3, active compounds read low 1.02 | S. cerevisiae deletion strains, locus YOR136W, strain idh2, active compounds read low 0.987 | S. cerevisiae deletion strains, locus YOR144C, strain elg1, active compounds read low 0.998 | S. cerevisiae deletion strains, locus YOR184W, strain ser1, active compounds read low 0.987 | S. cerevisiae deletion strains, locus YOR231W, strain MKK1, active compounds read low 0.988 | S. cerevisiae deletion strains, locus YOR265W, strain rbl2, active compounds read low 1 | S. cerevisiae deletion strains, locus YOR270C, strain vph1, active compounds read low 0.888 | S. cerevisiae deletion strains, locus YOR290C, strain snf2, active compounds read low 1.03 | S. cerevisiae deletion strains, locus YOR316C, strain cot1, active compounds read low 1.01 | S. cerevisiae deletion strains, locus YPL051W, strain arl3, active compounds read low 1 | S. cerevisiae deletion strains, locus YPL078C, strain atp4, active compounds read low 1.01 | S. cerevisiae deletion strains, locus YPL106C, strain sse1, active compounds read low 1.04 | S. cerevisiae deletion strains, locus YPL240C, strain hsp82, active compounds read low 1 | S. cerevisiae deletion strains, locus YPL256C, strain CLN2, active compounds read low 0.983 | S. cerevisiae deletion strains, locus YPR119W, strain clb2, active compounds read low 0.996 | S. cerevisiae deletion strains, locus YPR141C, strain kar3, active compounds read low 1 | S. cerevisiae deletion strains, locus YPR163C, strain tif3, active compounds read low 1 | S. cerevisiae deletion strains, locus YPR167C, strain met16, active compounds read low 0.995 | S. cerevisiae deletion strains, strain wtn01, active compounds read low 0.978 | S. cerevisiae strains, strain wild type, active compounds read low 0.997
